Data as given in PubChem BioAssay (NCI).
This is part of a sample that, as a whole, favours compounds with a hit. Of some 83,000 tested, about 20% had one in any assay.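 Single-concentration screen, 48 h exposure, 96-well plates. Endpoint: percent growth. Below 10 = active.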 Active and inactive are the calls of the source.

Experiments:
Assay in all cases: NCI-60 one-dose screen, 48 h (100 = growth as untreated, 0 = no growth, -100 = all killed)
Details in all cases: 10 µM unless noted
[1] = system: HCT-15 colon
[2] = system: HT29 colon
[3] = system: SNB-75 CNS
[4] = system: SNB-19 CNS
[5] = system: PC-3 prostate
[6] = system: SK-MEL-5 melanoma
[7] = system: UACC-62 melanoma
[8] = system: LOX IMVI melanoma
[9] = system: SK-MEL-28 melanoma
[10] = system: SK-MEL-2 melanoma
[11] = system: EKVX NSCLC
[12] = system: SN12C renal
[13] = system: UO-31 renal
[14] = system: TK-10 renal
[15] = system: ACHN renal
[16] = system: CAKI-1 renal
[17] = system: A498 renal
[18] = system: CCRF-CEM leukemia
[19] = system: MOLT-4 leukemia
[20] = system: U251 CNS

Measured: growth

O=C(Nc1ccc(Cl)cc1)Nc1ccccc1CNc1nc(Nc2ccc(OCCN3CCCC3)cc2)ncc1Cl
active: [1] 6.28% | [2] 0.197% | [3] -17% | [5] -8.19% | [8] -95.1% | [9] -77.7% | [13] -6.76% | [14] -51.5% | [15] -54.4% | [16] 5.67% | [18] 4.29% | [19] -13.4%
inactive: [4] 42% | [6] 50.2% | [7] 99.3% | [10] 102% | [11] 33.7% | [12] 93.2% | [17] 75.6%

O=C(Oc1cccc2ccccc12)c1ccccc1C(=O)c1ccccc1
inactive: [1] 93.2% | [2] 59.5% | [3] 98.1% | [4] 101% | [20] 79.5% | [5] 47.6% | [7] 96.6% | [8] 72.3% | [10] 97.1% | [11] 80% | [12] 101% | [13] 60.8% | [14] 129% | [15] 95.5% | [16] 88.1% | [17] 70.8% | [18] 16% | [19] 14.8%

O=C(/C=C/c1cccc(O)c1)c1cccc(-n2cc(-c3ccccc3)[nH]c2=O)c1
inactive: [3] 41.2% | [4] 50% | [6] 55.3% | [7] 55.7% | [9] 30.8% | [11] 66.8% | [14] 12.4% | [17] 90.6%
active: [1] -18.9% | [2] 9.73% | [20] -77% | [8] -69.5% | [12] -12.9% | [13] -73.5% | [15] -75.8% | [16] 8.38% | [18] -3.86% | [19] -7.37%

Cc1ncc(C(=O)Nc2ccc(CN3CCN(C)CC3)c(C(F)(F)F)c2)cc1C#Cc1cncc2ncccc12
active: [13] 1.39% | [17] -4.12%
inactive: [1] 48.4% | [2] 32.4% | [3] 74.4% | [4] 107% | [5] 90.6% | [6] 37.5% | [7] 40.7% | [8] 10.8% | [9] 16.3% | [10] 14.5% | [11] 78.3% | [12] 50.6% | [14] 82.6% | [15] 26.8% | [16] 50% | [18] 66.7% | [19] 41.6%

COc1ccc(CCN2C(=O)CCC3=C2CCCC3=O)cc1OC
inactive: [1] 97.6% | [2] 108% | [3] 82.3% | [4] 100% | [5] 96.6% | [6] 99.1% | [7] 105% | [8] 98.8% | [9] 108% | [10] 122% | [12] 101% | [13] 81.8% | [14] 114% | [15] 100% | [16] 109% | [17] 103% | [19] 103%

COc1ccc2[nH]c(=O)c(CNc3ccc(Nc4nccc(-c5ccc(Cl)cc5)n4)cc3)cc2c1
inactive: [1] 74.3% | [2] 76% | [3] 106% | [4] 95.4% | [5] 71.4% | [6] 95.6% | [7] 96.7% | [8] 97.1% | [9] 112% | [10] 87% | [11] 94% | [12] 87.1% | [13] 64% | [14] 102% | [15] 90.1% | [16] 97.6% | [18] 75.7% | [19] 48.4%

Cn1ccnc1C(=O)/C=C/c1ccc(C(=O)Nc2nc3ccccc3[nH]2)cc1
active: [2] 8.78% | [3] -17%
inactive: [1] 24.3% | [4] 41.1% | [5] 38.1% | [6] 83.1% | [7] 74.7% | [8] 11.5% | [9] 89.7% | [10] 85.4% | [11] 62.3% | [12] 51.7% | [13] 28.3% | [14] 66.5% | [15] 49.3% | [16] 18.6% | [17] 51.1% | [18] 15.4% | [19] 45.2%

O=[N+]([O-])c1ccc2[nH]cc(-c3c4ccccc4cc4[nH]c5ccc([N+](=O)[O-])cc5c34)c2c1
active: [10] 2.23% | [18] 7.25% | [19] 6.8%
inactive: [1] 19.9% | [2] 13.4% | [3] 16.6% | [4] 47.6% | [5] 17.2% | [6] 23.2% | [7] 28.6% | [8] 21.3% | [9] 28.1% | [11] 39.4% | [12] 36.7% | [14] 58.7% | [15] 15.4% | [16] 25.3%

Oc1c(N=Nc2nn[nH]n2)ccc2ccccc12
inactive: [1] 68.2% | [2] 81.8% | [3] 143% | [4] 92.6% | [5] 67.6% | [6] 38.4% | [7] 77% | [8] 78% | [9] 94.6% | [10] 107% | [12] 84.3% | [13] 59.1% | [14] 132% | [15] 86.8% | [16] 98.2% | [17] 102% | [19] 99.2%

COc1cccc(CCN2C(=O)CCC3=C2CCC3=O)c1
inactive: [1] 108% | [2] 106% | [3] 84.4% | [4] 102% | [5] 93.5% | [6] 98.2% | [7] 97.8% | [8] 97.9% | [9] 111% | [10] 145% | [12] 99.4% | [13] 85.7% | [14] 107% | [15] 99.8% | [16] 98% | [17] 114% | [19] 105%

O=c1ncc(-c2ccc(C(F)(F)F)cc2)c(NC2CCCCCC2)[nH]1
inactive: [1] 103% | [2] 56.5% | [3] 87% | [4] 54.9% | [5] 25.7% | [6] 20.9% | [7] 29.6% | [8] 57.9% | [9] 49.3% | [10] 50.9% | [12] 45.9% | [13] 52.3% | [14] 65.1% | [15] 24.4% | [16] 93% | [17] 84.4% | [18] 46.4%

N=C1c2nc3n(c2C(=O)c2nc4n(c21)CCCCC4)CCCCC3
inactive: [1] 109% | [2] 106% | [3] 105% | [4] 113% | [5] 113% | [6] 88.7% | [7] 110% | [8] 92% | [9] 118% | [10] 118% | [11] 103% | [12] 106% | [13] 83.6% | [14] 142% | [15] 105% | [16] 95.1% | [17] 91.6% | [18] 104% | [19] 93.7%

COc1c(Br)cc(C(c2cc(Br)c(OC)c(Br)c2)c2ccccc2C(=O)O)cc1Br
inactive: [1] 115% | [2] 100% | [3] 76.7% | [4] 95.9% | [5] 89.9% | [6] 100% | [7] 97.9% | [8] 96.6% | [9] 112% | [10] 114% | [12] 96% | [13] 68.9% | [14] 106% | [15] 91.2% | [16] 91.6% | [17] 107% | [19] 89.4%

COc1ccc(OC)c2c1CCC1(C2)NC(=O)NC1=O (configuration not stated)
inactive: [1] 93.6% | [2] 104% | [3] 86.2% | [4] 98.8% | [5] 94.8% | [6] 101% | [7] 103% | [8] 100% | [9] 106% | [10] 118% | [12] 97.3% | [13] 82.3% | [14] 114% | [15] 103% | [16] 91.3% | [17] 104% | [19] 104%

CCN(CC)c1ccc(/C=C/C(=O)c2cccc(NS(C)(=O)=O)c2)cc1
inactive: [1] 27.8% | [3] 48.4% | [4] 74.6% | [20] 41.6% | [6] 39.6% | [7] 36.1% | [8] 15% | [9] 72.5% | [10] 83.1% | [11] 57.6% | [12] 40.3% | [13] 37.2% | [14] 25.6% | [15] 37.7% | [17] 22.8% | [18] 13.3%
active: [2] 5.36% | [19] 8.78%

COc1ccc(-c2c3c(N)nc(-c4ccncc4)nc3nc3c2c(C)nn3-c2ccccc2)cc1
active: [15] 3.79%
inactive: [1] 57.1% | [2] 23.9% | [3] 80.6% | [4] 80.7% | [5] 61% | [6] 72.6% | [7] 64.1% | [8] 41.2% | [9] 56.2% | [10] 48.1% | [12] 83.7% | [13] 85.4% | [14] 47% | [16] 36% | [17] 73.2% | [19] 51.2%

Cc1ccc(OCC(=O)Nc2ccc(Oc3ccccc3)cc2)c([N+](=O)[O-])n1
inactive: [1] 95.2% | [2] 95% | [3] 78.8% | [4] 58.7% | [20] 85% | [6] 44.2% | [7] 60.9% | [8] 89.6% | [9] 111% | [10] 30.9% | [11] 89.5% | [12] 68.5% | [14] 92.2% | [15] 101% | [16] 84.3% | [17] 107% | [18] 88% | [19] 81.8%
